nsP2pro primary = CHIKV nsP2 protease inhibition, primary qHTS | Q8JUX6 | FRET peptide cleavage, nsP2pro, fluorescence 1 h | Potency, µM (titrated, usually from 24.9 µM), for the others: at the top dose activity change, negative = inhibition, hits mostly inhibitors | actives 1.1% (n = 31,000); further: nearly all actives have a fitted effect of over 60% in size
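FRET cleavage of 2.5 uM peptide 2 by 150 nM CHIKV protease domain at pH 8.0 (Tris, Tween 20). Compounds at 7 concentrations (up to 25 uM) preincubated 15 min. Fluorescence read after 1 h at room temperature.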
CHIKV nsP2 cell = inhibits CHIKV nsP2 protease in cells | shares compounds with nsP2pro primary | Potency, µM (series often up to 51.1 µM), for inactives: at the top dose activity change, negative = inhibition, most hits filed as inhibitors | actives 10% (n = 450) | cell-based CHIKV nsP2 protease reporter assay; further: nearly all actives have a fitted effect of over 70% in size
NSP2 full ctr = selectivity test for CHIKV nsP2 protease inhibitors: full-length NSP2; Potency, µM (titrated, usually from 50.7 µM), without a hit: at the highest dose activity change, negative = inhibition, most hits filed as inhibitors; AID 1964101; Full-length CHIKV NSP2 protease enzymatic counterscreen; actives 39% (n = 410); shares compounds with nsP2pro primary; further: nearly all actives have a fitted effect of over 65% in size
Furin counter = human furin inhibition, counterscreen for nsP2pro inhibitors. actives 6% (n = 410). Recombinant human furin enzymatic counterscreen, fluorogenic substrate. Potency, µM (top dose mostly 50.6 µM), without a hit: top-dose activity change, negative = inhibition, most hits filed as inhibitors. shares compounds with nsP2pro primary. AID 1964102
NS23 peptide cs = nsP2pro inhibition on native NS2/3 peptide substrate. shares compounds with nsP2pro primary. Purified CHIKV nsP2 protease, endogenous NS2/3 peptide cleavage. Potency, µM (titrated, usually from 51 µM), without a hit: at the highest dose activity change, negative = inhibition, usual class: inhibitors. actives 34% (n = 410); further: nearly all actives have a fitted effect of over 55% in size
Papain cs = papain protease inhibition, counterscreen for nsP2pro inhibitors; actives 5% (n = 410); shares compounds with nsP2pro primary; purified papain protease activity, enzymatic inhibition; Potency, µM (doses to about 51 µM), for inactives: top-dose activity change, negative = inhibition, usual class: inhibitors
nsP2pro conf qHTS = CHIKV nsP2 protease inhibition, confirmatory qHTS; CHIKV nsP2 protease enzymatic activity, qHTS; Potency, µM (titrated, usually from 25.5 µM), for inactives: at the top dose activity change, negative = inhibition, actives largely listed as inhibitors; shares compounds with nsP2pro primary; actives 43% (n = 410); AID 1964105; further: nearly all actives have a fitted effect of over 75% in size
HCV NS3 counter = HCV NS3/4A protease inhibition, counterscreen; shares compounds with nsP2pro primary; HCV NS3/4A protease biochemical counterscreen; Potency, µM (highest dose often 50.9 µM), usual class: inhibitors; actives 20% (n = 410); AID 1964106; further: nearly all actives have a fitted effect of over 55% in size
Active calls of the source: *; [ ] = dose if it differs, or a comment. This is one part of a sample in which hits are shown more often than they occur. The call rests on the fitted dose curve. On the % scale 0 is the no-effect control and ±100 the full control effect; potency means the concentration at half of the fitted maximal effect.

For CCCSc1ncc(Cl)c(C(=O)N(Cc2ccc(Cl)cc2)Cc2ccco2)n1 the results were nsP2pro primary 37%.
COc1cc(-c2ccc3ncnc(NCc4nc(C)cs4)c3c2)cc(OC)c1OC was read as nsP2pro primary 3%.
For Cc1cc2c(s1)c1cnn(Cc3ccc(F)c(C)c3)c(=O)c1n2C the results were nsP2pro primary 1%.
N#Cc1ccnc(N2C(=O)CC[C@H]2C(=O)N(c2cncc(F)c2)[C@H](C(=O)NC2CC(F)(F)C2)c2ccccc2Cl)c1 was read as nsP2pro primary inconclusive, CHIKV nsP2 cell inconclusive, NSP2 full ctr -24%, Furin counter -3%, NS23 peptide cs -4%, Papain cs -7%, nsP2pro conf qHTS -9% and HCV NS3 counter inconclusive.
Screening O=C1c2cccc(O)c2C(=O)c2c(O)cc(CO)cc21 returned nsP2pro primary inconclusive, CHIKV nsP2 cell -9%, NSP2 full ctr -1%, Furin counter -6%, NS23 peptide cs -13%, Papain cs -13%, nsP2pro conf qHTS 10% and HCV NS3 counter inactive.
`O=C(O)c1cc(-c2ccc(/C=C3\SC(=S)N(Cc4ccccc4)C3=O)o2)ccc1Cl` gave nsP2pro primary inconclusive, CHIKV nsP2 cell 17%, NSP2 full ctr -13%, Furin counter -12%, NS23 peptide cs 233%, Papain cs inconclusive, nsP2pro conf qHTS 14% and HCV NS3 counter inactive.
Screening CCN1CC2(COC)C3[C@@H](OC)C4C1C3(C1C[C@]3(O)[C@H](OC(=O)c5ccccc5)C1[C@]4(OC(C)=O)[C@@H](O)[C@@H]3OC)[C@H](OC)C[C@H]2O (stereo partly drawn) returned nsP2pro primary 13%.
Screening O=C(O)c1ccc(CN2CCC(CN[C@@H]3C[C@H]3c3ccccc3)CC2)cc1 returned nsP2pro primary -1%.
Screening CN1CCN(c2ccc(-c3cc(O)c4ncccc4c3)cc2)CC1 returned nsP2pro primary inactive.
`CC(C)(O)C1OC1C1=CC(=O)C2(C)OC2C1O` (stereo not drawn) gave nsP2pro primary 9.9µM*, CHIKV nsP2 cell -6%, NSP2 full ctr 4.6µM*, Furin counter -4%, NS23 peptide cs inconclusive, Papain cs 10µM*, nsP2pro conf qHTS 5µM* and HCV NS3 counter inconclusive.
`C[C@@]12C[C@@H](c3ccoc3)OC(=O)C1CC[C@]1(C)[C@H]2[C@H]2C=C[C@]1(O)C(=O)O2` (stereo partly drawn) gave nsP2pro primary 5.4µM*, CHIKV nsP2 cell -9%[33.5 µM], NSP2 full ctr 9%[33.5 µM], Furin counter 12%[33.5 µM], NS23 peptide cs 3%[33.5 µM], Papain cs -13%[33.5 µM], nsP2pro conf qHTS -9%[16.7 µM] and HCV NS3 counter inactive.
For CCN(CCN(C)C)C(=O)CNCc1cc(C(=O)O)ccn1 the results were nsP2pro primary 67%.
`O=C(NC1CCCc2c1cnn2-c1ccc(F)cc1F)c1ccncc1` (stereo not drawn) gave nsP2pro primary -10%.
Screening CCCCCCCC/C=C/CCCCCCCC(=O)O returned nsP2pro primary -24%.
`CC1C2=CC(=O)OC2(O)CC2C1C(OC(=O)c1ccccc1)C(OC(=O)c1ccccc1)C1(O)C2(C)CCC(O)C1(C)C(=O)O` (stereo not drawn) gave nsP2pro primary 2.3µM*, CHIKV nsP2 cell -3%[17.6 µM], NSP2 full ctr -3%[17.3 µM], Furin counter 11%[17.3 µM], NS23 peptide cs 3%[17.2 µM], Papain cs -5%[17.2 µM], nsP2pro conf qHTS -11%[8.62 µM] and HCV NS3 counter inactive.
Screening CCN(CC)C(=O)C1CN2CCc3cc(OC)c(OC)cc3C2CC1OC(C)=O (stereo not drawn) returned nsP2pro primary -11%.
Screening Cc1c(N[C@@H](c2nnc(-c3ccc(C#N)cc3)o2)[C@H](C)O)ccc(C#N)c1Cl returned nsP2pro primary -9%.
COc1ccc(CN(Cc2ccccc2)C(=O)c2ccccc2O)cc1 was read as nsP2pro primary -13%.
